Several values for one entry are separate records, joined by “and”; a condition that tells them apart may be missing. Equal entries are not always repeated. More than one record can exist for a structure, and the calls need not agree. Activity calls are given as the source filed them. How the source made its calls: active means hit-call score of the fitted dose curve at least 0.9, where 1 is the maximum; inactive means score below 0.9.
What was measured:
[1] = APR_HepG2_P-H2AX_72hr: Apredica 72-hour HepG2 Assay for H2AX Phosphorylation (AID 2282916); conditions: imaging, actives raise or lower the signal;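 further: phospho-histone H2A.x immunostain intensity per cell marking DNA damage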
Outline: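 Readout: phospho-H2A.x immunofluorescence (FITC secondary) plus Hoechst nuclear stain, high-content imaging at 20x, six fields/well. HepG2, 72 hr compound exposure, 0.39–200 uM, final DMSO 0.5% v/v. Gain or loss fitted relative to DMSO baseline.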

[2] = APR_HepG2_MitoMembPot_72hr: Apredica 72-hour HepG2 Assay for Mitochondrial Membrane Potential (AID 2282917); conditions: imaging, actives raise or lower the signal
Outline: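 HepG2 cells dosed 72 hr with compound at 0.39–200 uM in duplicate, 0.5% v/v DMSO final. Mitochondria stained with 250 nM MitoTracker Red CMXRos for 30 min before formaldehyde fixation, imaged by high-content fluorescence; bidirectional fit versus DMSO.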

[3] = APR_HepG2_MitoticArrest_72hr: Apredica 72-hour HepG2 Assay for Mitotic Arrest (AID 2282918); conditions: high-content imaging, actives raise or lower the signal
Outline: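 Read-out is phospho-histone H3 immunofluorescence with Hoechst nuclear segmentation, imaged at 20x. Human HepG2 liver cells received ten concentrations (0.39–200 uM, final DMSO 0.5% v/v) for 72 hr before fixation. Gain or loss of signal was fitted relative to DMSO.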

[4] = APR_HepG2_MicrotubuleCSK_72hr: Apredica 72-hour HepG2 Assay for Microtubule CSK Stabilty (AID 2282919); conditions: HepG2 microtubule cytoskeleton, high-content imaging, actives raise or lower the signal
Outline: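 HepG2, 72 hr cmpd exposure, 0.39–200 uM (10 pts, duplicate), 0.5% DMSO. 3.7% formaldehyde fix, 0.5% Triton perm, anti-alpha-tubulin/Cy5 plus Hoechst. HCS fluorescence intensity; bidirectional fit vs DMSO baseline; taxol as positive control.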

[5] = APR_HepG2_P-H2AX_24hr: Apredica 24-hour HepG2 Assay for H2AX Phosphorylation (AID 2282920); conditions: high-content imaging, actives raise or lower the signal
Outline: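 HepG2, 24 hr, cpd 0.39–200 uM (10 conc, duplicate), DMSO 0.5% v/v final. Fix 3.7% formaldehyde, Triton X-100 permeabilize, anti-phospho-H2A.x 1:200 + Hoechst 2 ug/mL. Imaged, bidirectional fit vs DMSO.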

[6] = APR_HepG2_StressKinase_72hr: Apredica 72-hour HepG2 Assay for Stress Kinase (AID 2282921); conditions: HepG2 stress kinase (phospho-c-Jun) imaging, actives raise or lower the signal
Outline: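 Phospho-c-Jun immunofluorescence measured by high-content imaging at 20x, six fields per well; bidirectional curve fitting against DMSO as baseline. Dosing: 0.39–200 uM, 72 h, 0.5% DMSO final.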

[7] = APR_HepG2_StressKinase_24hr: Apredica 24-hour HepG2 Assay for Stress Kinase (AID 2282922); conditions: HepG2 stress kinase (phospho-c-Jun) imaging, actives raise or lower the signal
Outline: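 Read-out: phospho-c-Jun immunofluorescence (Cy3 secondary) quantified by high-content imaging at 20x, nuclei defined by Hoechst 33342. Human HepG2 liver cells dosed 24 hr, 0.39–200 uM, DMSO 0.5% v/v; gain or loss of signal fitted relative to DMSO.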

[8] = APR_HepG2_p53Act_72hr: Apredica 72-hour HepG2 Assay for p53 Activation (AID 2282923); conditions: high-content imaging, actives raise or lower the signal;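 further: average cellular p53 protein immunofluorescence intensity in HepG2 cells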
Outline: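 Readout: p53 immunofluorescence quantified by automated high-content imaging at 20x, six fields per well, nuclei located via Hoechst. Dosing ran 72 hr over ten concentrations from 0.39 to 200 uM; bidirectional curve fitting against DMSO baseline.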

[9] = APR_HepG2_MitoMass_72hr: Apredica 72-hour HepG2 Assay for Mitochondrial Mass (AID 2282924); conditions: high-content imaging, actives raise or lower the signal;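 further: MitoTracker Red CMXRos stain intensity per cell imaged as mitochondrial mass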
Outline: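 Read-out: MitoTracker Red fluorescence intensity from automated imaging (20x, six fields per well) in human HepG2 liver cells. Dosing ran 72 hr, 0.39–200 uM, 0.5% DMSO; bidirectional curve fitting versus DMSO baseline.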

[10] = APR_HepG2_CellLoss_72hr: Apredica 72-hour HepG2 Assay for Cell Loss (AID 2282915); conditions: high-content imaging
Outline: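 HepG2 cells exposed 72 h to compound at 0.39–200 uM (10 concentrations, duplicate) in 0.5% DMSO. Fixed with 3.7% formaldehyde and Hoechst 33342-stained. Imaged at 20x; nuclear count gives cell number, fitted bidirectionally versus DMSO.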

CCOc1nc(NC)nc(NC(=O)NS(=O)(=O)c2ccccc2C(=O)OC)n1
outcome [1]: inactive | outcome [2]: inactive | outcome [3]: inactive | outcome [4]: inactive | outcome [5]: inactive | outcome [6]: inactive | outcome [7]: inactive | outcome [8]: inactive | outcome [9]: inactive

ClC1C(Cl)C(Cl)C(Cl)C(Cl)C1Cl (stereo not drawn)
outcome [1]: inactive | outcome [2]: inactive | outcome [3]: inactive | outcome [4]: inactive | outcome [5]: inactive | outcome [6]: inactive | outcome [7]: inactive | outcome [8]: inactive | outcome [9]: inactive

O=S1OCC2C(CO1)C1(Cl)C(Cl)=C(Cl)C2(Cl)C1(Cl)Cl (stereo not drawn)
AC50 [10]: 100 µM (active) | outcome [1]: inactive | outcome [2]: inactive | outcome [3]: inactive | AC50 [4]: 117 µM (active) | outcome [5]: inactive | outcome [6]: inactive | outcome [7]: inactive | outcome [8]: inactive | outcome [9]: inactive

O=[N+]([O-])/N=C1\NCCN1Cc1ccc(Cl)nc1
outcome [10]: inactive | outcome [1]: inactive | outcome [2]: inactive | outcome [3]: inactive | outcome [4]: inactive | outcome [5]: inactive | outcome [6]: inactive | outcome [7]: inactive | outcome [9]: inactive

COP(=S)(OC)Oc1ccc([N+](=O)[O-])cc1
outcome [10]: inactive | outcome [1]: inactive | outcome [2]: inactive | outcome [3]: inactive | outcome [4]: inactive | outcome [5]: inactive | outcome [6]: inactive | outcome [7]: inactive | outcome [8]: inactive | outcome [9]: inactive

CC(C)(C)C(O)C(Oc1ccc(Cl)cc1)n1cncn1 (stereo not drawn)
outcome [1]: inactive | AC50 [2]: 37.4 µM (active) | outcome [2]: inactive | outcome [3]: inactive | outcome [4]: inactive | outcome [5]: inactive | outcome [6]: inactive | outcome [7]: inactive | outcome [8]: inactive | AC50 [9]: 98 µM (active) | outcome [9]: inactive

CNC(=O)Oc1cccc(N=CN(C)C)c1
AC50 [10]: 96.5 µM (active) | AC50 [1]: 107 µM (active) | outcome [2]: inactive | outcome [3]: inactive | outcome [4]: inactive | AC50 [5]: 106 µM (active) | outcome [6]: inactive | outcome [7]: inactive | outcome [8]: inactive | outcome [9]: inactive

CC(C)(C)C(O)/C(=C\c1ccc(Cl)cc1Cl)n1cncn1 (stereo not drawn)
AC50 [10]: 15.3 µM (active) | outcome [1]: inactive | outcome [2]: inactive | outcome [3]: inactive | AC50 [4]: 175 µM (active) | outcome [5]: inactive | outcome [6]: inactive | outcome [7]: inactive | outcome [8]: inactive | outcome [9]: inactive

O=C(O)CCCOc1ccc(Cl)cc1Cl
outcome [10]: inactive | outcome [1]: inactive | outcome [2]: inactive | outcome [3]: inactive | outcome [4]: inactive | outcome [5]: inactive | outcome [6]: inactive | outcome [7]: inactive | outcome [8]: inactive | outcome [9]: inactive

COC(=O)c1ccccc1S(=O)(=O)NC(=O)Nc1nc(C)nc(OC)n1
outcome [10]: inactive | outcome [1]: inactive | outcome [2]: inactive | outcome [3]: inactive | outcome [4]: inactive | outcome [5]: inactive | outcome [6]: inactive | outcome [7]: inactive | outcome [8]: inactive | outcome [9]: inactive

CCCN(CCOc1c(Cl)cc(Cl)cc1Cl)C(=O)n1ccnc1
AC50 [10]: 30.8 µM (active) | outcome [1]: inactive | outcome [2]: inactive | outcome [3]: inactive | AC50 [4]: 165 µM (active) | outcome [5]: inactive | outcome [6]: inactive | outcome [7]: inactive | outcome [8]: inactive | outcome [9]: inactive

Oc1ccc(Cl)cc1Cc1ccccc1
AC50 [1]: 112 µM (active) and 122 µM (active) and 34.5 µM (active) | outcome [1]: inactive | AC50 [2]: 116 µM (active) and 35.4 µM (active) and 66.2 µM (active) | outcome [2]: inactive | outcome [3]: inactive | AC50 [4]: 111 µM (active) and 62.5 µM (active) | outcome [4]: inactive | AC50 [5]: 114 µM (active) [middle of 4 runs] | outcome [5]: inactive | AC50 [6]: 113 µM (active) and 122 µM (active) and 34.3 µM (active) | outcome [6]: inactive | AC50 [7]: 150 µM (active) and 99 µM (active) | outcome [7]: inactive | AC50 [8]: 111 µM (active) and 125 µM (active) | outcome [8]: inactive | AC50 [9]: 88 µM (active) | outcome [9]: inactive

CCN(CC)C(=O)SCc1ccc(Cl)cc1
outcome [10]: inactive | outcome [1]: inactive | outcome [2]: inactive | outcome [3]: inactive | outcome [4]: inactive | outcome [5]: inactive | outcome [6]: inactive | outcome [7]: inactive | outcome [8]: inactive | outcome [9]: inactive

O=S(=O)(O)C(F)(F)C(F)(F)C(F)(F)C(F)(F)C(F)(F)C(F)(F)C(F)(F)C(F)(F)F
AC50 [10]: 111 µM (active) [middle of 5 runs] | AC50 [1]: 104 µM (active) and 9.71 µM (active) and 107 µM (active) | outcome [1]: inactive | outcome [2]: inactive | outcome [3]: inactive | AC50 [4]: 111 µM (active) | outcome [4]: inactive | AC50 [5]: 108 µM (active) [middle of 4 runs] | outcome [5]: inactive | AC50 [6]: 111 µM (active) and 107 µM (active) | outcome [6]: inactive | outcome [7]: inactive | AC50 [8]: 5.6 µM (active) and 106 µM (active) | outcome [8]: inactive | outcome [9]: inactive

CCOCN(C(=O)CCl)c1c(C)cccc1CC
AC50 [10]: 9.99 µM (active) | outcome [1]: inactive | outcome [2]: inactive | AC50 [3]: 93 µM (active) | AC50 [4]: 13.9 µM (active) | AC50 [5]: 30.9 µM (active) | outcome [6]: inactive | outcome [7]: inactive | outcome [8]: inactive | outcome [9]: inactive

[2H]C1([2H])[n+]2ccccc2-c2cccc[n+]2C1([2H])[2H]
AC50 [10]: 35.1 µM (active) | outcome [1]: inactive | outcome [2]: inactive | AC50 [3]: 94.5 µM (active) | AC50 [4]: 143 µM (active) | outcome [5]: inactive | outcome [6]: inactive | outcome [7]: inactive | outcome [8]: inactive | outcome [9]: inactive

CCc1ccc(C(=O)NN(C(=O)c2cc(C)cc(C)c2)C(C)(C)C)cc1
outcome [1]: inactive | outcome [2]: inactive | outcome [3]: inactive | AC50 [4]: 51.7 µM (active) | outcome [5]: inactive | outcome [6]: inactive | outcome [7]: inactive | outcome [8]: inactive | outcome [9]: inactive

CCS(=O)(=O)c1cccnc1S(=O)(=O)NC(=O)Nc1nc(OC)cc(OC)n1
outcome [1]: inactive | outcome [2]: inactive | outcome [3]: inactive | outcome [4]: inactive | outcome [5]: inactive | outcome [6]: inactive | outcome [7]: inactive | outcome [8]: inactive | outcome [9]: inactive

O=C(O)C(F)(F)C(F)(F)C(F)(F)C(F)(F)C(F)(F)C(F)(F)C(F)(F)F
AC50 [10]: 108 µM (active) | outcome [10]: inactive | outcome [1]: inactive | AC50 [2]: 116 µM (active) and 111 µM (active) | outcome [3]: inactive | outcome [4]: inactive | outcome [5]: inactive | outcome [6]: inactive | outcome [7]: inactive | outcome [8]: inactive | outcome [9]: inactive

COP(=S)(OC)Oc1ccc(SC)c(C)c1
outcome [10]: inactive | outcome [1]: inactive | outcome [2]: inactive | outcome [3]: inactive | outcome [4]: inactive | outcome [5]: inactive | outcome [6]: inactive | outcome [7]: inactive | outcome [8]: inactive | outcome [9]: inactive

O=C(Nc1ccccc1)Nc1cnns1
AC50 [1]: 93.6 µM (active) | outcome [2]: inactive | AC50 [3]: 91.6 µM (active) | AC50 [4]: 78 µM (active) | outcome [5]: inactive | outcome [6]: inactive | outcome [7]: inactive | outcome [8]: inactive | outcome [9]: inactive

Oc1cc(Cl)ccc1Oc1ccc(Cl)cc1Cl
AC50 [1]: 24.4 µM (active) and 34.3 µM (active) | outcome [1]: inactive | AC50 [2]: 35 µM (active) | outcome [2]: inactive | AC50 [3]: 27.9 µM (active) | outcome [3]: inactive | AC50 [4]: 98.6 µM (active) and 71.5 µM (active) | outcome [4]: inactive | AC50 [5]: 27.9 µM (active) and 45.5 µM (active) | outcome [5]: inactive | AC50 [6]: 49.2 µM (active) | outcome [6]: inactive | outcome [7]: inactive | AC50 [8]: 14.9 µM (active) and 16.3 µM (active) | outcome [8]: inactive | AC50 [9]: 170 µM (active) | outcome [9]: inactive

Clc1ccccc1-c1nnc(-c2ccccc2Cl)nn1
AC50 [10]: 39.7 µM (active) | AC50 [1]: 46.4 µM (active) | outcome [2]: inactive | outcome [3]: inactive | AC50 [4]: 12.8 µM (active) | outcome [5]: inactive | outcome [6]: inactive | outcome [7]: inactive | outcome [9]: inactive

COc1cc(OC)nc(NC(=O)NS(=O)(=O)c2cc(NC=O)ccc2C(=O)N(C)C)n1
outcome [1]: inactive | outcome [2]: inactive | outcome [3]: inactive | outcome [4]: inactive | outcome [5]: inactive | outcome [6]: inactive | outcome [7]: inactive | outcome [8]: inactive | outcome [9]: inactive
